# This is one part of a sample in which hits are shown more often than they occur.
# LmPK inhibitor: LmPK (Leishmania mexicana) enzyme inhibition; purified LmPK, Kinase-Glo ATP luminescence, 1 h; Potency, µM (highest dose often 57.5 µM), without a hit: at the highest dose activity change, negative = inhibition, hits mostly inhibitors; AID 1721; Q27686; actives 0.37% (n = 290,000); note: potency is the fitted concentration of half-maximal effect; % is set by controls: 0 for no effect and ±100 for the full control effect
#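 qHTS format; LmPK 0.1 nM; substrates PEP 0.5 mM and ADP 0.1 mM. One-hour room-temperature incubation, then coupled luciferase luminescence; 0.5 nM enzyme wells mark activation.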
# TbPYK inhibitor: blocks Trypanosoma brucei pyruvate kinase; Potency, µM (series often up to 76.8 µM), inactives show at the highest dose activity, negative = inhibition, usual class: inhibitors; TbPYK enzyme, Kinase-Glo Plus ATP luminescence, 45 min; actives 0.12% (n = 410,000); AID 624173; note: potency is the fitted concentration of half-maximal effect; % is set by controls: 0 for no effect and ±100 for the full control effect; nearly all actives have a fitted effect of over 50% in size
#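 Screened from lowest to highest concentration, compounds were pinned into TbPYK/substrate mixtures, and ADP (130 uM final) was added. Plates sat at room temperature for 45 min prior to Kinase-Glo Plus detection by luminescence.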
# CHX counter: counter-screen for Shiga toxin inhibitors: cycloheximide protein synthesis inhibition. cell reporter, cycloheximide protein synthesis inhibition counterscreen. actives 12% (n = 300,000). max response, %; in the data active = max response mostly above about 13%, no sharp cut-off; inactive = mostly below about 14%; note: read at 38.3 µM for the half of the compounds with a filed dose; 0% is about no effect
# FBPA Giardia inh: Giardia lamblia aldolase inhibition; A8B2U2; purified Giardia FBPA; Potency, µM (doses to about 59.6 µM), inactives show top-dose activity, negative = inhibition, usual class: inhibitors; actives 0.71% (n = 290,000); AID 2451; note: potency is the fitted concentration of half-maximal effect; % is set by controls: 0 for no effect and ±100 for the full control effect; nearly all actives have a fitted effect of over 55% in size
# Target sequence (A8B2U2 whole entry, looked up): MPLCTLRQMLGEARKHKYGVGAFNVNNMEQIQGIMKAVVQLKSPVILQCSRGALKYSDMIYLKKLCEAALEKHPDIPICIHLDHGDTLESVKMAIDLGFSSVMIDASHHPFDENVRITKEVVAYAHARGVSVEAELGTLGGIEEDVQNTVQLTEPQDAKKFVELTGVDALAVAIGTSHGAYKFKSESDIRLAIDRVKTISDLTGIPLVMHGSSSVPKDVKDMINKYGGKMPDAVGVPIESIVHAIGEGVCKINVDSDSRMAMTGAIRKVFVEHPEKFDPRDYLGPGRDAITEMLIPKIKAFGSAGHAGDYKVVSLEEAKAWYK
#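 40 nM FBPA preincubated 10 min at RT with compound (up to 57.5 uM final), then substrate plus GAPDH/TPI/NAD/arsenate coupling and diaphorase/resazurin added. Fluorescence read after 20 min at RT, 525/598 nm.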
# RE007 growth inh: less growth of the S. pombe RE007 Vpr strain; Potency, µM (top dose mostly 92.2 µM), for the others: at the top dose activity change, negative = less growth, hits mostly inhibitors; AID 651644; actives 0.21% (n = 360,000); S. pombe RE007 Vpr strain, BacTiter-Glo ATP luminescence, 24 h; active = well fitted falling curve with a large enough effect; inconclusive = small, poorly fitted or top-dose-only effect; inactive = no such curve, though single readings can be large or run the other way; note: potency is the fitted concentration of half-maximal effect; % is set by controls: 0 for no effect and ±100 for the full control effect; nearly all actives have a fitted effect of over 50% in size
#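 Fission yeast RE007 carrying one integrated HIV-1 vpr copy, seeded at OD 0.01 in PMG+AL medium with 23 nL pinned compound. Grown 24 h at 30 degrees; viability read by BacTiter-Glo luminescence after 5 min.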
# Shiga toxin inh: Shiga toxin inhibition. Vero cells, Shiga toxin protein synthesis inhibition reporter. inhibition, % at 38.7 µM. actives 9.2% (n = 290,000). AID 2315; in the data active = inhibition mostly above about 28%, no sharp cut-off; inactive = mostly below about 43%; note: 0% is about no effect
# * hit, by the source's call; ? = inconclusive; · = no result given; + = active, no number; ! = not active in a repeat; [ ] = another dose, or the depositor's remark. Unless noted, calls come from the whole dose curve; as a rule, active = well fitted curve in the direction sought with a large enough effect; inconclusive = small, poorly fitted or top-dose-only effect, or another doubt; inactive = no such curve, though single readings can be large; an effect the other way counts as inactive or inconclusive.
SMILES,LmPK inhibitor,TbPYK inhibitor,CHX counter,FBPA Giardia inh,RE007 growth inh,Shiga toxin inh
COc1ccc(-c2cc(C(=O)NC3CCCC3)no2)cc1,-2.2%,0.6%,18.1*,4.0%,-4.3%,93.4*
CC1CCN(C(=O)c2ccc(CS(=O)(=O)Cc3ccccc3)cc2)CC1,-20.3%,6.9%,1.6,-12.3%,1.6%,-10.5
CC(=O)c1cn(CC(=O)Nc2ccccc2C(F)(F)F)c2ccccc12,1.4%,9.4%,-2.3,-3.8%,-3.4%,·
COc1ccc2oc(=N)c(C(=O)Nc3ccccc3Cl)cc2c1,-0.2%,8.3%,38.6*,1.3%,-2.8%,48.6*
CCn1c(-c2ccc(N(C)C)cc2)nc2ccccc21,-13.9%,-12.9%,23.1,·,-16.4%,73.1
COc1ccc(-c2c(-c3ccc4c(c3)OCO4)noc2C)cn1,-2.8%,7.5%,24.8*,0.1%,-10.0%,66.7*
c1ccc(-c2ccc(-c3nc(-c4cccnc4)no3)cc2)cc1,7.6%,-5.4%,33.4*,1.4%,5.6%,35.4
NC(=O)c1ccccc1NC(=O)/C=C/C(=O)O,-5.3%,1.1%,35.0*,4.2%,7.6%,53.0*
O=C1C=CC(=O)C(C2=C3C(=O)N(CCc4ccccc4)CC(=O)N3CCC2)=C1,?,2.51µM*,3.6,17.7µM*,-11.3%,17.9
O=C(CSc1nccc(=O)[nH]1)c1ccco1,0.8%,6.3%,-1.8,-28.1%,17.1%,2.1
COc1cc(/C=N/Nc2nc(=O)[nH]nc2C)ccc1O,-22.7%,-11.7%,36.8*,?,-19.2%,70.5*
CCOc1ccc(-c2nnc(-c3ccccc3)o2)cc1,?,-16.4%,28.9*,-0.3%,?,77.0*
CC(=O)Nc1ccc(-n2cc(-c3ccccc3)[nH]c2=S)cc1,?,3.16µM*,5.4,-0.4%,5.0%,5.9
CC(=O)Nc1cccc(C(=O)N2CCN(S(=O)(=O)c3ccc(C4CCCCC4)cc3)CC2)c1,·,-7.6%,·,·,-8.1%,·
CCOc1ccc(NC(=O)C2C3CC/C=C\CCC32)cc1 (stereo unspecified),3.7%,-2.2%,16.8*,2.0%,12.3%,34.5
CCOC(=O)c1sc(NC(=O)c2ccccc2)cc1C,?,-0.7%,69.6*,-7.4%,-23.8%,121.8*
FC(F)(F)Oc1ccc(NC(=S)NCCCN2CCOCC2)cc1,-0.7%,?,1.0,?,0.7%,18.2
COc1cccc(N2CCN(CC(=O)Nc3ccccc3C(=O)NCCc3ccccc3)CC2)c1,·,-2.0%,·,·,?,·
CCc1ccc(CNC(=O)CSCc2cnn(-c3ccccc3)c2-n2cccc2)cc1,·,1.4%,·,·,·,·
CC(C)CNC(=S)NC(=O)c1ccccc1Cl,-4.5%,-2.6%,39.6*,1.2%,-18.8%,43.5*
c1ccc(OCc2ccc(CCCN3CCOCC3)cc2)cc1,-1.7%,-0.7%,26.0*,·,-9.4%,28.4*
CCOc1ccc(/C=C\C(C)=N\O)cc1,?,-11.6%,38.5*,0.2%,?,97.4*
O=C(Nc1nnc(C2CC2)s1)c1cc2ccccc2o1,·,-5.0%,·,·,-7.5%,·
COc1ccc(OC)c(N=c2oc3c(OC)cccc3cc2C(=O)NCc2ccco2)c1,0.7%,·,-0.9,-3.7%,18.1%[3.69 µM],54.0
COc1cc(/C=N/Nc2ncc(C(F)(F)F)cc2Cl)cc(OC)c1OC,5.4%,3.5%,-2.3,-11.7%,5.7%,8.5
SMILES,LmPK inhibitor,TbPYK inhibitor,CHX counter,FBPA Giardia inh,RE007 growth inh,Shiga toxin inh
CN(C)c1ncc2nc(CCc3ccccc3)c(=O)n(Cc3ccc(F)cc3)c2n1,·,-0.9%,·,-2.2%,·,·
CC1CC(C)(C)Nc2ccc(N=O)cc21 (stereo unspecified),-4.8%,-2.6%,50.7*,?,-27.1%,78.6*
COc1ccc(NC(=O)N2CCCCCC2)cc1,-2.0%,2.6%,21.3*,1.6%,22.2%,50.2*
O=C(c1ccc(F)cc1)n1ccc(-c2cnc(-c3ccccc3)s2)n1,1.1%,-9.0%,41.5*,0.3%,-3.8%,73.4*
CC1=NN(C(=O)c2ccncc2)C(=O)C1N=Nc1ccc2ccccc2c1 (stereo unspecified),·,-28.1%,·,·,1.5%,·
COc1ccc(-n2c(=O)c3c(c4cc(OC)ccc4n3C)n(Cc3c(F)cccc3Cl)c2=O)cc1,·,3.7%,·,·,·,·
Cc1ccc2oc3c(c(=O)c2c1)C(c1ccc(OCC(N)=O)cc1)N(Cc1ccc2c(c1)OCO2)C3=O (stereo unspecified),·,0.6%,·,·,·,·
COc1ccccc1-c1nnc(SCc2nc3ccccc3s2)n1C,-9.5%,-1.9%,16.5,-1.5%,-4.5%,25.6
Cc1cc(/C=C2\Cc3ccccc3C2=O)c(C)n1-c1ccccc1,-22.3%,-9.2%,79.8*,?,3.8%,159.0*
CCCc1c(C(=O)Nc2cc(C(C)(C)C)on2)cnn1-c1ccccc1,4.2%,-0.7%,-2.4,5.9%,-18.4%,-6.2
Cc1ccc(-c2nc(N3CCN(S(=O)(=O)c4ccc(F)cc4)CC3)c3ccc(Cl)cc3n2)cc1,·,·,-7.0,·,·,-16.7
CCN1CCN(C(=O)c2c(C)nn(-c3ccc(F)cc3)c2-n2cccc2)CC1,·,1.4%,·,·,·,·
Cc1[nH]c2ccccc2c1C(=O)CSC(=S)N1CCCCC1,-2.1%,4.3%,94.5*,-19.8%,16.0%,85.0*
CC(Nc1ccccc1N1CCCCC1)C(=O)N1CCc2ccccc21 (stereo unspecified),-0.9%,-1.5%,10.6,-5.5%,1.5%,23.7
CSCCC(=O)N1CCC(n2nccc2NC(=O)CCCc2ccccc2)CC1,-1.2%,9.8%,17.4*,·,-8.6%,21.1
Cc1nc(N2CCCCC2)c2sc(=S)n(C)c2n1,-0.7%,-9.6%,-2.4,4.4%,16.0%,9.5
CCOc1ccc(CN2CCC(C(=O)Nc3cccc(-c4ccn[nH]4)c3)CC2)cc1Cl,4.1%,4.7%,23.9*,·,-1.9%,43.0*
O=C(CSc1ncc(-c2ccccc2)[nH]1)Nc1ccccc1F,3.5%,-10.4%,39.5*,-7.0%,-0.7%,71.5*
O=C(NNC(=O)c1ccccc1[N+](=O)[O-])c1csc(N2CCOCC2)n1,·,1.7%,·,·,2.3%,·
Cc1cccc(-c2nnn(CC/C(N)=N/O)n2)c1,-2.3%,0.0%,22.9*,-0.2%,1.1%,+
NNC(=O)c1ccc(COCC(F)(F)F)cc1,-0.8%,-10.3%,8.0,0.1%,1.9%,-3.4
Cc1ccc2cccc(NC(=O)c3ccc(-c4cccc([N+](=O)[O-])c4)o3)c2n1,·,-18.9%,·,·,·,·
Cc1ccc(C(=O)NNc2c3ccccc3nc3ccccc23)cc1,-4.7%,-2.3%,41.4*,-7.4%,-15.8%,85.1*
CN1CCN(c2ncnc3c2ncn3[C@H]2CN(Cc3ccco3)C[C@@H](CO)O2)CC1,·,0.7%,·,·,3.6%,·
Cc1ccc(NC(=O)c2ccc(CSc3nnnn3C)cc2)cc1,4.0%,-0.4%,37.4*,-0.2%,4.2%,140.5*
O=C(O)c1cc2c([nH]c1=O)CCCC2,1.0%,2.3%,-3.2,7.1%,16.0%,-3.3
